Source: PubChem BioAssay (NCI)
The panel holds about 83,000 compounds, 20% with a hit somewhere; the sample as a whole holds those more often.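 Single-concentration screen, 48 h exposure, 96-well plates. Endpoint: percent growth. Below 10 = active.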 Active and inactive are the calls of the source.

Legend:
Assay in all cases: NCI-60 one-dose screen, 48 h (100 = growth as untreated, 0 = no growth, -100 = all killed)
Conditions in all cases: 10 µM unless noted
[1] = test system: NCI-H23 lung
[2] = test system: NCI-H226 lung
[3] = test system: NCI-H322M lung
[4] = test system: HOP-62 NSCLC
[5] = test system: NCI-H460 lung
[6] = test system: HOP-92 NSCLC
[7] = test system: NCI-H522 lung
[8] = test system: A549/ATCC NSCLC
[9] = test system: 786-0 renal
[10] = test system: COLO 205 colon
[11] = test system: DU-145 prostate
[12] = test system: K-562 leukemia
[13] = test system: MALME-3M melanoma
[14] = test system: MDA-MB-231 breast
[15] = test system: RXF 393 renal
[16] = test system: SF-268 CNS
[17] = test system: SF-295 CNS
[18] = test system: SF-539 CNS
[19] = test system: UACC-257 melanoma
[20] = test system: M14 melanoma

Measured: growth

O=c1ccc(-c2nc(N3CCOCC3)c3ccccc3n2)c[nH]1
inactive: [1] 93.9% | [2] 91.7% | [3] 92.3% | [4] 99.6% | [5] 103% | [6] 103% | [7] 98.9% | [8] 97% | [9] 97.1% | [10] 106% | [11] 93.6% | [12] 116% | [13] 99.4% | [14] 88.4% | [15] 103% | [16] 88.1% | [17] 90.5% | [18] 93.5% | [19] 124% | [20] 93.3%

CCOC(=O)[C@@H]1CCCN(S(=O)(=O)c2ccc(S(=O)(=O)N(CC)CC)c(F)c2)C1
inactive: [1] 45.3% | [2] 72.6% | [3] 90.2% | [4] 74.6% | [5] 81.2% | [6] 67.4% | [7] 65.3% | [8] 86.2% | [9] 70.7% | [10] 83.9% | [11] 99% | [12] 37.4% | [13] 79.9% | [14] 92.9% | [15] 76.4% | [16] 85.9% | [17] 49.6% | [18] 88.8% | [19] 60.6% | [20] 76.2%

Cc1ccc(-n2cc(-c3ccccc3)c3c2N=NN2CCN=C32)cc1
inactive: [1] 93.1% | [2] 82.3% | [3] 97.4% | [4] 97.4% | [5] 104% | [6] 102% | [7] 90.2% | [8] 105% | [9] 99.3% | [10] 120% | [11] 113% | [12] 87% | [13] 104% | [14] 85.9% | [15] 109% | [16] 96.8% | [17] 96.5% | [18] 101% | [19] 113% | [20] 104%

COC(=O)N[C@H]1CCc2c(Cl)c(OC)c(OC)c(OC)c2-c2ccc(SC)c(=O)cc21
inactive: [1] 34% | [2] 22.7% | [3] 35.4% | [4] 38% | [7] 21.7% | [8] 19.8% | [13] 36.8% | [15] 20.3% | [16] 20.2% | [17] 12% | [19] 68.3%
active: [5] -11.4% | [6] 1.96% | [9] 7.29% | [10] -24.3% | [11] -11.1% | [12] 7.05% | [14] -2.11% | [18] -0.571% | [20] 0.0864%

O=C(Cc1ccc(/C=C/C(=O)c2ncc[nH]2)cc1)Nc1ccc(Cl)cc1
active: [4] 8.21% | [5] -35.5% | [9] 4.48% | [12] 8.02% | [17] 8.31% | [18] -23.1%
inactive: [1] 28.6% | [2] 82.2% | [3] 42.8% | [6] 76% | [7] 34.2% | [8] 33.2% | [10] 32.9% | [11] 18.4% | [13] 89.3% | [14] 22.3% | [15] 49.7% | [16] 12% | [19] 78.7% | [20] 63.6%

COc1ccc(OC)c(-c2cc(-c3ccc(Cl)cc3)c3c(N)c(C(=O)c4ccc(Cl)cc4)sc3n2)c1
inactive: [1] 91.4% | [2] 96.1% | [3] 93.6% | [4] 81.3% | [5] 105% | [6] 90.9% | [7] 86.1% | [8] 97.3% | [9] 97.3% | [10] 110% | [11] 107% | [12] 118% | [13] 89.7% | [14] 90.4% | [15] 115% | [16] 100% | [17] 99.2% | [18] 101% | [19] 98.2% | [20] 102%

Cc1ccc(CNc2c3ccccc3nc3cc(NC(=O)CCN4CCCC4)ccc23)cc1
active: [1] -48.1% | [3] 1.8% | [5] -64.7% | [6] -0.443% | [7] -41.2% | [8] -36.9% | [10] -40.3% | [11] -67.9% | [12] -30.3% | [13] -94% | [14] -7.47% | [15] 1.55% | [20] -88%
inactive: [2] 35% | [4] 19.9% | [9] 22.3% | [16] 15.1% | [17] 36.7% | [18] 16.7% | [19] 24.1%

COc1cc2nc(-c3ccc(Cl)cc3)cc(OCCCN3CCCC3)c2cc1OC
inactive: [1] 62.8% | [3] 58.5% | [4] 45.3% | [5] 25.2% | [6] 25% | [7] 38.1% | [8] 41.5% | [9] 67.4% | [10] 21.5% | [11] 41.7% | [12] 21.1% | [13] 50% | [14] 21.5% | [15] 42.8% | [16] 54.5% | [18] 42.6% | [19] 31.7%
active: [2] -13.5% | [17] -17% | [20] -29.7%

CC(=O)Nc1cccc(-c2ccc3c(c2)NC(=O)/C3=C\c2ccc[nH]2)c1
inactive: [1] 27.8% | [2] 52.7% | [3] 40.9% | [4] 55.3% | [5] 21.6% | [6] 80.8% | [7] 16.6% | [8] 40.4% | [9] 59% | [10] 38.8% | [11] 57.4% | [12] 12.3% | [13] 71.7% | [14] 34.9% | [15] 54.3% | [16] 67.5% | [17] 32.6% | [18] 28.1% | [19] 73.2% | [20] 39.1%

O=C(Nc1ccc(F)cc1)Nc1ccc(NC(=O)c2cc(Cl)nc3ccccc23)cc1
inactive: [1] 69.2% | [2] 52.8% | [3] 59.6% | [4] 22.4% | [5] 18.5% | [6] 23.5% | [7] 61.7% | [8] 79.8% | [9] 98.4% | [10] 53.5% | [11] 57% | [12] 58.5% | [13] 53.7% | [14] 45.9% | [15] 86.9% | [16] 68.1% | [17] 64.6% | [18] 35.6% | [19] 79.8% | [20] 74.3%

CCCOC(=O)N[C@H]1CCc2c(Cl)c(OC)c(OC)c(OC)c2-c2ccc(SC)c(=O)cc21
inactive: [1] 26.8% | [3] 31.8% | [4] 40.5% | [7] 12.3% | [8] 22.8% | [13] 25.2% | [15] 24.3% | [16] 24.7% | [17] 17.5% | [19] 72.4%
active: [2] 6.58% | [5] 1.99% | [6] -2.58% | [9] 4.31% | [10] 0.25% | [11] 3.02% | [12] 9.67% | [14] -16.7% | [18] 3.18% | [20] -13.6%

CCCCNC(=O)Oc1ccc(/C(=C(\C)c2ccccc2)c2ccc(OCCN3CCCCC3)cc2)cc1
active: [12] 5.45% | [19] -24.1% | [20] -15.6%
inactive: [1] 67.9% | [2] 86.8% | [3] 75.3% | [4] 77.9% | [5] 40.5% | [6] 68.1% | [7] 73.1% | [8] 57.8% | [9] 27.1% | [10] 14.3% | [11] 82.3% | [13] 44.6% | [14] 73% | [15] 53.2% | [16] 67.7% | [17] 42.6% | [18] 31%

CC1(C)CC(=O)C2=C(C1)N(c1ccc(F)cc1F)C(N)=C(C#N)C2c1cc(Br)ccc1F (stereo not given)
inactive: [1] 86.7% | [2] 103% | [3] 95.4% | [4] 89.9% | [5] 95% | [6] 119% | [7] 80.7% | [8] 79.3% | [9] 98.6% | [10] 118% | [11] 95.4% | [12] 87.6% | [13] 99% | [14] 96.4% | [15] 103% | [16] 103% | [17] 105% | [18] 87.8% | [19] 101% | [20] 85.1%

C=CCN1C(=O)/C(=C/C(=O)OC)S/C1=N\NC(=O)c1cc2ccc1/C=C\c1ccc(cc1)/C=C\2
inactive: [1] 88.2% | [2] 87.5% | [3] 97.1% | [4] 107% | [5] 102% | [6] 81.4% | [7] 60.7% | [8] 94.8% | [9] 91.2% | [10] 110% | [11] 106% | [12] 51.9% | [13] 92.4% | [14] 97.7% | [15] 94.8% | [16] 103% | [17] 93.6% | [18] 99.7% | [19] 91.1% | [20] 78.9%

CC(=O)N1N=C(c2ccc(-n3ccc(C(F)(F)F)n3)c(F)c2)CC1c1ccc[nH]1 (stereo not given)
inactive: [1] 100% | [2] 106% | [3] 110% | [4] 112% | [5] 103% | [6] 130% | [7] 77.2% | [8] 104% | [9] 102% | [10] 122% | [11] 109% | [12] 91.9% | [13] 102% | [14] 105% | [15] 116% | [16] 104% | [17] 98.8% | [18] 102% | [19] 96.4% | [20] 102%
